# Test results as given in PubChem BioAssay (Tox21).
# Inconclusive results are not listed. The source made the active and inactive calls. Calls come from the whole dose curve; as a rule, active = well fitted activation curve with a large enough effect in the repeat runs; inconclusive = weak or mixed curves; inactive = flat fitted curve, though single readings scatter.
# Assay: Caspase-3/7 induction in HepG2 cells by small molecules, qHTS assay (AID 1346978); note: nearly all actives have a fitted effect of over 15% in size
# Conditions: HepG2 caspase-3/7 activation, Caspase-Glo luminescence, 17 h; series mostly up to 92.4 µM; caspase activation: at the top concentration
# Description: National Center for Advancing Translational Sciences [NCATS] NIH Chemical Genomics Center [NCGC] U.S. Environmental Protection Agency [EPA] National Institutes of Environmental Health Sciences [NIEHS] National Toxicology Program [NTP] Assay overview: Apoptosis is a process of programmed cell death and plays a central role in the development of multicellular organisms. It is a highly regulated process and induces cell death by activating caspases, which are the members of cysteine aspartic acid-specific protease (caspase) family. Caspases involved in apoptosis are classified by their mechanism of action as initiator caspases (caspase-2, -8, -9 and -10) and executioner caspases (caspase-3, -6, and -7). Inhibition of apoptosis results in number of cancers, autoimmune diseases, inflammatory diseases and viral infection. To identify small molecule compounds that induce apoptosis, a homogeneous, luminescent Caspase-Glo 3/7 assay was used. Wild type HepG2 cells were used to screen Tox21 libraries for identifying caspase-3/7 activity inducers.
# Assay Protocol Summary: HepG2 cells were dispensed at 2,000 per well in 5uL of culture medium into white solid bottom 1536-well plates (Corning Life Sciences, Corning, NY) using a Multidrop Combi (Thermo Scientific, Waltham, MA) dispenser. The assay plates were incubated at 37 C and 5% CO2 for 5hr, and then 23nL of compounds dissolved in DMSO and positive control were transferred using a Pintool station (Wako, San Diego, CA). The assay plates were incubated at 37C and 5% CO2 for 17hr. For caspase-3/7 activity read, 4uL of Caspase-Glo 3/7 reagent (Promega Corporation, Madison, WI) was added to each well of the assay plates using Flying Reagent Dispenser (FRD, Aurora Discovery, San Diego, CA) and incubated the assay plates at room temperature for 30min. The luminescence signal was quantified using a ViewLux plate reader (Perkin Elmer, Shelton, CT).
# % is set by controls: 0 for no effect and ±100 for the full control effect.
Structure (SMILES),caspase activation,Potency
Cn1sc(Cl)cc1=O,1.58% (inactive),–
CCOP(=O)(OCC)Oc1ccc([N+](=O)[O-])cc1,–,inactive
CCOC(=O)C(Cl)C(C)=O (stereo not given),0.614% (inactive),–
C=CC(=O)OC,-0.214% (inactive),–
O=C1NCN(c2ccccc2)C12CCN(CCCOc1ccc(F)cc1)CC2,7.77% [at 42.5 µM] (inactive),–
CC(C)N(CCC(C(N)=O)(c1ccccc1)c1ccccn1)C(C)C (stereo not given),0.0192% [at 42.5 µM] (inactive),–
COP(=S)(Oc1cc(Cl)c(Br)cc1Cl)c1ccccc1 (stereo not given),0.242% (inactive),–
CCCCNP(N)(N)=S,0.512% (inactive),–
Cc1c(F)c(F)c(COC(=O)C2C(/C=C(\Cl)C(F)(F)F)C2(C)C)c(F)c1F (stereo not given),-0.379% (inactive),–
CC1C(=O)C[C@]2(C(C)C)C[C@H]12 (stereo not given in full),-0.0558% (inactive),–
COc1cc(Cl)c(OC)cc1Cl,-0.128% (inactive),–
c1ccc(CN2CCNCC2)cc1,0.0123% [at 240 µM] (inactive),–
CS/C(C)=N/OC(=O)N(C)SN(C)C(=O)O/N=C(\C)SC,-0.292% (inactive),–
CCCN(CCC)c1c([N+](=O)[O-])cc(S(C)(=O)=O)cc1[N+](=O)[O-],-0.875% (inactive),–
COc1nn(C(=O)NS(=O)(=O)c2ccccc2OC(F)(F)F)c(=O)n1C,1.21% (inactive),–
CCCCCCC#N,0.238% (inactive),–
NCCCNCCCN,-0.0735% (inactive),–
COCCOCCO,-2.32% (inactive),–
Brc1ccc(Oc2ccccc2)cc1,–,inactive
O=C(O)C(F)(F)C(F)(F)C(F)(F)C(F)(F)C(F)(F)C(F)(F)C(F)(F)C(F)(F)C(F)(F)F,-1.36% (inactive),–

Structure (SMILES),caspase activation,Potency
CC(=O)[C@H]1CC[C@H]2[C@@H]3CC[C@H]4C[C@](C)(O)CC[C@]4(C)[C@H]3CC[C@]12C,-0.453% [at 42.5 µM] (inactive),–
CC(C)(C)c1cc([N+](=O)[O-])cc([N+](=O)[O-])c1O,-2.2% (inactive),–
N#C/C(N)=C(/N)C#N,-2.46% (inactive),–
O=C(N[C@H](c1ccccc1)[C@@H]1CN2CCC1CC2)c1c(Cl)ccc(C(F)(F)F)c1Cl,11% (inactive),–
O=C(NC(=O)c1c(F)cccc1F)Nc1cc(Cl)c(Oc2ncc(C(F)(F)F)cc2Cl)c(Cl)c1,-1.51% (inactive),–
CCCCOC(=O)c1ccccc1C(=O)OCc1ccccc1,–,inactive
ClC=C(Cl)Cl,0.139% (inactive),–
Clc1ccc(C2(Cn3cncn3)CC(Br)CO2)c(Cl)c1 (stereo not given),-0.825% (inactive),–
CCOP(=S)(Oc1ccc([N+](=O)[O-])cc1)c1ccccc1 (stereo not given),0.504% (inactive),–
CCCN(CCCl)c1c([N+](=O)[O-])cc(C(F)(F)F)cc1[N+](=O)[O-],-1.03% (inactive),–
O=C(Nc1ccccc1)Nc1cnns1,-8.45% (inactive),–
Cc1ccccc1CCl,0.163% (inactive),–
O=C(NCc1cccnc1)Nc1ccc([N+](=O)[O-])cc1,-0.125% (inactive),–
CN(N=O)c1ccc([N+](=O)[O-])cc1,0.392% (inactive),–
C#CCOC(C(=O)OCCN(C)C)(c1ccccc1)c1ccccc1,0.141% [at 42.5 µM] (inactive),–
ClCc1ccccc1,0.413% (inactive),–
CCC(COC(=O)c1cc(OC)c(OC)c(OC)c1)(c1ccccc1)N(C)C (stereo not given),-2.22% [at 42.5 µM] (inactive),–
CCCCC(CC)COP(=O)(Oc1ccccc1)Oc1ccccc1 (stereo not given),0.0345% (inactive),–
CCc1ccc(C(=O)NN(C(=O)c2cc(C)cc(C)c2)C(C)(C)C)cc1,-4.24% (inactive),–
CC1(C)[C@H](C=C(Cl)Cl)[C@@H]1C(=O)O[C@@H](C#N)c1cccc(Oc2ccccc2)c1,-4.64% (inactive),–
